Our source for the inhibition values is PubChem BioAssay AID485344 (National Center for Advancing Translational Sciences (NCATS), 2010).

Each structure is given as a SMILES string. Among all 340,000 compounds or so, about 6,900 (2%) were called active. Only a selection was taken, and actives are over-represented in it overall. A number with no mark means an inactive call. Rule as the data show it: active = inhibition above about 30%; inactive = below that, where a call was filed.

Usually inhibition stands for the drop in the measured response relative to a control, in per cent.

Chain of D(2) dopamine receptor (Homo sapiens) (P14416 whole entry, looked up): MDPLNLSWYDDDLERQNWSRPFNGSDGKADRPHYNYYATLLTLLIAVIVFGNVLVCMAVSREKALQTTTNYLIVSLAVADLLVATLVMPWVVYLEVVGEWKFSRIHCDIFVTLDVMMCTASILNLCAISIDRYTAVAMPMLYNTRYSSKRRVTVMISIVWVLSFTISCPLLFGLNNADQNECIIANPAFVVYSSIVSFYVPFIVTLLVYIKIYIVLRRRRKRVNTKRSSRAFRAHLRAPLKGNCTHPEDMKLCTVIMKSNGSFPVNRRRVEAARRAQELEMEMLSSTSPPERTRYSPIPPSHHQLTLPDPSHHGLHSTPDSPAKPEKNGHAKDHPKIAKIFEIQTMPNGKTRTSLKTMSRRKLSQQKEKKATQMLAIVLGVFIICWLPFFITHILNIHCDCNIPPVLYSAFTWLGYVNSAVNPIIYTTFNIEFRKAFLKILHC

The assay concerns the target D(2) dopamine receptor (Homo sapiens) (UniProt P14416). The experiment in a line: HTS Assay for Allosteric Antagonists of the Human D2 Dopamine Receptor: Primary Screen for Antagonists. Also: 0% is about no effect. The conditions noted are these: HEK293 TREx D2 cells, calcium flux, dopamine EC80; at 10 µM; stronger effect = higher value. Summed up: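 Dopamine at EC80 is the agonist stimulus; test compounds precede it by 180 s. Calcium flux read kinetically in a force-coupled, inducible HEK293 T-REx D2 cell line.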
Turning to `CCOC(=O)C1CCN(C(=O)c2cccc(S(=O)(=O)N(CC)c3ccccc3)c2)CC1`, the inhibition is 14.5%. In the case of `Cc1ccc(S(=O)(=O)Oc2ccc(/C=N/NC(=O)c3ccncc3)cc2)cc1`, the inhibition is -6.29%. `CC12CCC(=O)N1C(C(=O)NCCN1C(=O)S/C(=C\c3ccccc3F)C1=O)CS2` (configuration not stated): the inhibition is -9.13%. In the case of `O=C1C2CCCN2C(=O)N1CCCCN1CCN(c2cccc(C(F)(F)F)c2)CC1` (configuration not stated) it was 106% (active); in that of `O=C(c1ccc(Cl)c(S(=O)(=O)N2CCCCCC2)c1)N1CCN(c2ccc(O)cc2)CC1`, 4.16%; in that of `COc1cc(OC)cc(-c2c(-c3cccs3)c3cc(-c4ccc(OC)cc4F)ccc3n2C)c1`, -3.09%. Regarding `OCCC1CN(Cc2ccccc2-c2ccco2)CCN1Cc1ccsc1` (configuration not stated), the inhibition was -17.4%. Then `S=C(NCc1ccco1)NCc1ccccc1Cl`, with -9.44%. In the case of `O=C(CN1C(=O)c2cccnc2Oc2ccc(Cl)cc21)Nc1ccc(F)cc1` it was 32.7% (active). In the case of `Cc1nnc(SCC(=O)N/N=C/c2cn(-c3ccccc3)nc2-c2ccc(F)cc2)n1-c1ccccc1` it was -8.35%; in that of `O=C(COC(=O)CCCSc1nc2ccccc2[nH]1)Nc1ccc(Oc2ccccc2)cc1`, 38.2% (active); in that of `COc1ccccc1CNS(=O)(=O)c1cc2c3c(c1)CCC(=O)N3CCC2`, -11.8%. Regarding `COc1ccc(-c2cc(C(=O)NCCCn3ccnc3)no2)cc1`, the inhibition was 3.91%. Then `CCc1nnc(NC(=O)CCCSc2nc3ccccc3[nH]2)s1`, with -10.6%; and `Cc1ccc(CN2CC(C(=O)NNC(=O)Cn3ccc(C(F)(F)F)n3)CC2=O)cc1` (configuration not stated), with 9.85%; and `O=C(c1ccc2c(c1)OCCO2)C1CCN(S(=O)(=O)c2cccc(F)c2)CC1`, with 61.3% (active). Then `COc1ccc(CNC(=O)C(=O)N2CCC3(CC2)OCCN3S(=O)(=O)c2ccc(C)cc2)cc1`, with -3.99%.

With `CC1(C)O[C@@H]2[C@H](O1)[C@@H](COS(=O)(=O)O)O[C@H]2n1cnc2c(=O)[nH]cnc21`, the inhibition was 10.8%.

Regarding `O=[N+]([O-])c1cc(S(=O)(=O)NCCc2ccccn2)ccc1Cl`, the inhibition was 9.65%. Then `C/C(=N/NC(=O)c1ccc(NC(=O)c2ccc(F)cc2)cc1)c1ccccc1`, with 14.8%; and `C/C(=N\N(C)C)c1ccc(OCCOc2ccc([N+](=O)[O-])cc2)cc1`, with 33.5% (active); and `CN1CCN(Cc2nc3cc(NC(=O)COc4ccc([N+](=O)[O-])cc4)ccc3n2C)CC1`, with -8.44%. For `O=C(CNc1ccccc1N1CCCC1=O)Nc1cc(Cl)ccc1-n1cncn1`, the inhibition was 8.23%. Then `CC(C)(C)SCCNC(=O)c1cccc([N+](=O)[O-])c1`, with 7.44%; and `O=C(NC1CCN(Cc2ccccc2)CC1)c1ccc(Oc2cc(Cl)cc(Cl)c2)o1`, with 26.7%; and `O=C(CSCc1ccc(Cl)cc1)N1CCN(Cc2ccc3c(c2)OCO3)CC1`, with 15.1%.

With `NS(=O)(=O)c1cc(C(=O)OCC(=O)NNC(=O)c2ccccc2)ccc1Cl`, the inhibition was 2.99%. Then `O=C(NCc1ccccc1CN1CCCC1)C1CCN(S(=O)(=O)c2ccc(Cl)cc2)CC1`, with 9.19%.

For the compound `CC(=O)Nc1cccc(C(=O)OCC(=O)c2ccc3c(c2)OCO3)c1`, the inhibition was 13.5%. In the case of `COc1ccc(CN2CCC(c3nc4ccc(Cl)cc4[nH]3)CC2)cc1` it was 59.7% (active); in that of `O=S(=O)(c1ccccc1)N1CCC(c2ccccc2)CC1`, 0.0462%. In the case of `Nc1nnc(SCC(=O)NCC(=O)Nc2ccc(F)c(F)c2F)s1` it was 17.4%. In the case of `CN(CC(=O)Nc1ccc(F)c(F)c1F)C(=O)C1CC(=O)N(C2CCCC2)C1` (configuration not stated) it was -11.5%; in that of `CCN(CC)CCNC(=O)CCCCCn1c(=O)[nH]c2cc(C(=O)OC)ccc2c1=O`, -2.71%; in that of `O=C1CN(C(=O)CN2C(=O)NC3(CCCCC3)C2=O)c2ccccc2N1`, 3.68%.

Regarding `CCOC(=O)N1CCN(C(=O)c2ccccc2N(Cc2ccccc2)S(=O)(=O)c2ccc(OC)cc2)CC1`, the inhibition was -13.3%. In the case of `O=C1c2oc3ccccc3c(=O)c2C(c2cccc(O)c2)N1c1ccccn1` (configuration not stated) it was 30.8% (active); in that of `O=C(CSc1ncnc2sccc12)N1CCN(C(=O)c2cccs2)CC1`, 30%; in that of `O=C(N/N=C/c1coc2ccccc2c1=O)c1cc2ccccc2o1`, -7.75%. As for `CCOc1ccc(NC(=O)Nc2cc(C)on2)cc1`, the inhibition is -12.8%. Turning to `CC(=O)Nc1ccc(-c2csc(NC(=O)Nc3ccccc3)n2)cc1`, the inhibition was 0.929%. Then `Cc1ccc(C(=O)OCC(=O)NCc2cc(C)c(O)c(C)c2)cc1S(=O)(=O)N1CCCCC1`, with 14.2%; and `Cc1ccsc1C(=O)NCCc1ccco1`, with 11.7%; and `O=C(CCN1CCN(C/C=C/c2ccccc2)CC1)Nc1ccccc1Cl`, with 31.9% (active). For `CCc1ccccc1NC(=O)CN(C)C(=O)c1cc(C2CC2)nn1-c1ccccc1`, the inhibition is 2.39%. Then `CCN(CC)CCC(c1ccc2c(c1)OCO2)c1c(OC)cc(OC)c2c(-c3ccccc3)cc(=O)oc12` (configuration not stated), with 13.4%; and `CCN1C(=O)/C(=C\N2CCN(c3cccc(Cl)c3)CC2)SC1=S`, with -0.63%. As for `Cc1ccc(CC(=O)Nc2ccc(S(=O)(=O)N3CCOCC3)cc2)cc1C`, the inhibition is 19%. Then `CCn1c(C)nc2c1C(=O)c1ccccc1C2=O`, with 34.8% (active); and `O=C(Cn1nnc(-c2ccccc2)n1)NC(=O)NC1CCCC1`, with -8.79%. In the case of `Cc1cc(C)nc(NC(=O)c2cccc([N+](=O)[O-])c2)c1` it was 14.3%; in that of `Cc1ccc(C(=O)Nc2ncccc2C)cc1S(=O)(=O)N1CCOCC1`, -29.3%; in that of `N#Cc1cccc(NC(=O)COC(=O)c2ccccc2C(=O)c2ccc(Cl)c([N+](=O)[O-])c2)c1`, 7.92%. Then `CCOc1ccc(CC(=O)NCCS(=O)(=O)N2CCN(c3ccccc3)CC2)cc1`, with -11.3%; and `CNCC(O)c1ccc(O)c(O)c1` (configuration not stated), with 84.7% (active). Regarding `Cc1c(CC(=O)N2CCN(C(=O)C3COc4ccccc4O3)CC2)c(=O)oc2c(O)c(O)ccc12` (configuration not stated), the inhibition was 60% (active). As for `CC(=O)N1CCc2c(sc(NC(=O)CCS(=O)(=O)c3ccc(C)cc3)c2C(N)=O)C1`, the inhibition is -1.82%.
